# Bioassay records from PubChem.
# SMN2 splice up – qHTS Assay for Enhancers of SMN2 Splice Variant Expression; HEK293 SMN2-luciferase splicing reporter, luminescence, 30-36 h; Potency, µM (top dose mostly 46.1 µM), without a hit: top-dose activity change, positive = activation, most hits filed as activators; 210,000 compounds, 2.8% hits; AID 1458, 2008; also: % of control where 0% means no effect; nearly all actives have a fitted effect of over 55% in size
#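 HEK293 cells carry an SMN2 minigene-luciferase reporter in which exon 7 inclusion puts luciferase in frame. Cells were seeded at 2000 cells/well, attached for 10-12 hours, then exposed to compounds for 30-36 hours at 37C before ONE-Glo luminescence.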
# Rab9 prom act – qHTS Assay for Rab9 Promoter Activators | Huh7 Rab9 promoter-luciferase reporter, luminescence, 24 h | Potency, µM (doses to about 9.22 µM), for the others: top-dose activation, negative = inhibition, hits mostly activators | 320,000 compounds, 2.8% hits | AID 485297, 2010; also: % of control where 0% means no effect; nearly all actives have a fitted effect of over 60% in size
#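 Huh7 cells stably carrying a Rab9 promoter-luciferase reporter, 1500 cells per well in OP-MEM I with 10% FBS, treated with compound 24 hours at 37C. Luciferase activity read by luminescence after 10 minutes with Amplite reagent.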
# FLuc modulator – qHTS profiling assay for firefly luciferase inhibitor/activator using purifed enzyme and Km concentrations of substrates (counterscreen for miR-21 project); Luciferin 4-monooxygenase (Photinus pyralis), P08659; purified FLuc, Km substrates, luminescence inhibition; Potency, µM (top dose mostly 57.5 µM), for the others: at the highest dose activity change, negative = inhibition, actives largely listed as inhibitors; 360,000 compounds, 6.9% hits;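 also: plate controls were vehicle for no effect and reference inhibitor for full effect; nearly all actives have a fitted effect of over 55% in size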
# Target sequence (P08659 whole entry, looked up): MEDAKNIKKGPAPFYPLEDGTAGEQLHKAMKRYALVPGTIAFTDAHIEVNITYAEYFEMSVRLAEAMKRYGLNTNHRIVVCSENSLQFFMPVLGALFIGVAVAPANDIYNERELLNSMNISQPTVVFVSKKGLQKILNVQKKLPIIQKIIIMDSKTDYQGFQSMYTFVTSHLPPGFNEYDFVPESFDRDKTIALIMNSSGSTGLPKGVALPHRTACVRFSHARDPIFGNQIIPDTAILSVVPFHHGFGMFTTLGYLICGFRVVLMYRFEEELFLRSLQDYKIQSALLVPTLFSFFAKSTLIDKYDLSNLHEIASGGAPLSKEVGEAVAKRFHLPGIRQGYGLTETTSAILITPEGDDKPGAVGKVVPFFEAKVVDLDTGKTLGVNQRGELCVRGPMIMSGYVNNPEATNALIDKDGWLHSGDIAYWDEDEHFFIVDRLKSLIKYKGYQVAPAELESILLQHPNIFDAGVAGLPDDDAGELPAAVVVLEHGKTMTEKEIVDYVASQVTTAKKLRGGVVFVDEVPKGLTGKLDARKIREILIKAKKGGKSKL
#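 Purified P. pyralis luciferase, 10 nM final, with Km-level 10 uM D-luciferin and 10 uM ATP in 50 mM Tris acetate pH 7.5, 10 mM Mg acetate, 0.01% Tween-20, 0.05% BSA; 6-point qHTS titration about 60 µM downward; luminescence read.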
# NPC1 promoter act – qHTS Assay for NPC1 Promoter Activators; Huh7 NPC1 promoter luciferase reporter, 24 h; 320,000 compounds, 2.4% hits; Potency, µM (highest dose often 9.22 µM), for inactives: top-dose activation, usual class: activators; also: % of control where 0% means no effect; nearly all actives have a fitted effect of over 60% in size
#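 Luminescence from an NPC1 promoter-driven luciferase reporter in stably transfected Huh7 cells was measured after 24 h compound treatment at 37 °C, followed by 10 min ambient incubation with luciferase detection reagent.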
# ELG1 genotox – qHTS screen for small molecules that induce genotoxicity in human embryonic kidney (HEK293T) cells expressing luciferase-tagged ELG1; AID 504466, 2011; HEK293T ELG1-luciferase reporter, luminescence, 16 h; Potency, µM (top dose mostly 46 µM), inactives show at the highest dose activity change, positive = activation, hits mostly activators; 330,000 compounds, 1.3% hits; also: % of control where 0% means no effect; nearly all actives have a fitted effect of over 60% in size
#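 HEK293T cells expressing luciferase-tagged ELG1 were exposed to compound or DMSO vehicle for 16 hr at 37 °C and 5% CO2. Luciferase activity was then measured with ONE-Glo after 30 min at room temperature.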
# Luc counter – Counterscreen for Luciferase (Kinase-Glo TM) Inhibition. Luciferin 4-monooxygenase (Photuris pensylvanica), Q27757. Kinase-Glo luciferase, ATP luminescence, 8 min. 200,000 compounds, 0.28% hits. Potency, µM (highest dose often 38.3 µM), for inactives: at the top dose activity change, negative = inhibition, usual class: inhibitors. AID 1379, 2008; also: % is scaled to controls: 0 for no effect and ±100 for the full control effect; nearly all actives have a fitted effect of over 60% in size
#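 Compound is pinned into ATP-containing buffer (10 uM ATP, imidazole pH 7.2, 7 mM MgCl2). Kinase-Glo luciferase reagent is then added. Light output is recorded following an 8-min room-temperature incubation.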
# The depositor's hits bear a star; ? = inconclusive; . = no result given; [ ] = another dose, or the depositor's remark. Sampled rows, rich in hits. Any-hit rate of the full collection: about 7.5%. Calls follow the shape of the dose curve; as a rule, active = well fitted curve in the direction sought with a large enough effect; inconclusive = small, poorly fitted or top-dose-only effect, or another doubt; inactive = no such curve, though single readings can be large; an effect the other way counts as inactive or inconclusive. Potency is read from the fitted curve at half-maximal effect.
SMILES,SMN2 splice up,Rab9 prom act,FLuc modulator,NPC1 promoter act,ELG1 genotox,Luc counter
CC(C)c1ccc(/C=C/C2=NNC(=O)CC2)cc1,10µM*,?,5.4µM*,-18%,?,-4%
CCc1cc2c(=O)c(-c3nc4ccccc4n3C)coc2c(CN2CCCCC2C)c1O (centres undefined),.,-4%,1%,-1%,-7%,.
Cn1nc(-c2ccccc2)c2ncc(C(F)(F)F)cc21,9%,16%,6%,2%,0%,1%
O=C(CCSc1ccccc1Cl)Nc1cccc([N+](=O)[O-])c1,?,22%,?,16%,?,-2%
O=C(NCc1ccco1)c1cccc(F)c1,-16%,.,3%,.,.,2%
O=C(Nc1ccc(N2CCOCC2)c(Cl)c1)c1cc2ccccc2o1,27%,3.2µM*,8.5µM*,3.5µM*,-11%,-5%
Nc1nc(-c2ccccn2)nc(N)c1Cc1ccccc1F,28%,?,15µM*,?,-5%,-6%
Cc1c(CCC(=O)O)c(=O)oc2cc(OCc3cccc(F)c3)ccc12,.,2%,?,0%,2%,.
COCCOC(=O)C1=C(C)N=C2SCCC(=O)N2C1c1ccc(OCc2ccccc2)c(OC)c1 (centres undefined),-9%,.,-1%,.,.,.
CCCCOc1ccc(C(=O)N/N=C/c2cn[nH]c2-c2ccc(OC)c(OC)c2)cc1,-1%,-3%,12µM*,-2%,-3%,0%
COC(=O)c1sccc1NC(=O)Nc1cc(C)cc(C)c1,.,-5%,7.6µM*,4%,?,.
COc1ccc(NC2=C(C)C(=O)CC2)cc1,?,1%,3%,-4%,18µM*,-6%
O=c1cc(COc2ccc(Cl)c(Cl)c2)nc2sccn12,.,3.2µM*,-4%,?,13%,.
COc1ccc(-n2ncc3c2ncn2nc(Cc4ccccc4)nc32)cc1,-10%,.,-12%,.,.,.
CCOC(=O)c1sc(NC(=O)c2cc3ccccc3o2)nc1C,11µM*,-17%,2.4µM*,-42%,14%,-4%
Cc1ccc(CSc2nc3cccnc3n2Cc2nc(-c3ccccc3F)oc2C)cc1,.,.,5.4µM*,.,.,.
Cc1nc2ccccn2c1C(=O)N/N=C/c1ccc2c(c1)OCO2,?,21%,12µM*,15%,?,-6%
O=C(COC(=O)c1ccc(CSc2ccc(Cl)cc2)cc1)Nc1ccccc1,?,-3%,5%,-2%,6%,6%
Cc1ccc2c(c1)c(=O)c1ccccc1n2CCCC(=O)Nc1c(F)cccc1F,3%,.,-11%,.,.,.
COc1ccc(-n2nc(C(=O)NCC(=O)N3CCN(c4ccccn4)CC3)c3ccccc3c2=O)cc1OC,-1%,18%,4.8µM*,-4%,-4%,0%
CC[C@]12c3[nH]c4ccc(OC)cc4c3CCN1C(=O)C(CC(=O)NC(C)(C)C)C[C@@H]2C(=O)N1CCN(C(=O)c2ccco2)CC1 (some centres undefined),.,.,.,.,6%,.
Cc1ccc(Nc2ccc(NCc3ccccc3)nn2)cc1C,?,20%,17µM*,14%,?,-11%
O=C(Nc1ccc([N+](=O)[O-])cc1)c1cn(-c2ccccc2)nc1-c1cc2ccccc2o1,2%,-2%,4%,-1%,?,3%
Cn1cccc1C(=O)OCc1nc2ccccc2c(=O)[nH]1,.,.,.,.,6%,.
N[C@H](CC(=O)O)C(=O)O,1%,.,.,.,.,5%
SMILES,SMN2 splice up,Rab9 prom act,FLuc modulator,NPC1 promoter act,ELG1 genotox,Luc counter
CCOC(=O)CC(c1ccc([N+](=O)[O-])cc1)n1c(C)ccc1C (centres undefined),-4%,-3%,1%,-4%,4%,3%
C=CCOc1ccc2c(OC)c3ccoc3nc2c1OC,13µM*,2%,9.5µM*,22%,?,-8%
O=C(Nc1cccc(F)c1)c1ccc2oc(=O)n(Cc3ccccc3)c2c1,.,.,-11%,.,.,.
COc1ccc(/C=C2\CCC(C3CCCC3)C2=O)c(OC)c1 (centres undefined),.,13%,21µM*,25%,8%,.
O=C1NCCN/C1=C\C(=O)c1ccc(Br)cc1,.,1.3µM*,9.5µM*,1.3µM*,10µM*,.
COc1ccc(C)cc1Nc1n[n+](-c2ccccc2)c(-c2ccc(N(C)C)cc2)s1,.,-7%,0%,-21%,-4%,.
